Measured values: PubChem BioAssay AID2108 (National Center for Advancing Translational Sciences (NCATS), 2009)
Results filed as inconclusive are left out. The source made the active and inactive calls. Calls follow the shape of the dose curve; as a rule, active = well fitted curve in the direction sought with a large enough effect; inconclusive = small, poorly fitted or top-dose-only effect, or effect the other way, or another doubt; inactive = no such curve, though single readings can be large or run the other way.
Also: 0% is about no effect.

Each compound was assayed against Alpha-galactosidase A (Homo sapiens) (UniProt P06280) (assay: Confirmation of Inhibitors of Human alpha-Galactosidase Using Spleen Homogenate). Settings: alpha-galactosidase enzyme activity; series mostly up to 56.2 µM; activity change: at the top concentration.
Alpha-galactosidase A (Homo sapiens), sequence (P06280 32-429 limits assumed): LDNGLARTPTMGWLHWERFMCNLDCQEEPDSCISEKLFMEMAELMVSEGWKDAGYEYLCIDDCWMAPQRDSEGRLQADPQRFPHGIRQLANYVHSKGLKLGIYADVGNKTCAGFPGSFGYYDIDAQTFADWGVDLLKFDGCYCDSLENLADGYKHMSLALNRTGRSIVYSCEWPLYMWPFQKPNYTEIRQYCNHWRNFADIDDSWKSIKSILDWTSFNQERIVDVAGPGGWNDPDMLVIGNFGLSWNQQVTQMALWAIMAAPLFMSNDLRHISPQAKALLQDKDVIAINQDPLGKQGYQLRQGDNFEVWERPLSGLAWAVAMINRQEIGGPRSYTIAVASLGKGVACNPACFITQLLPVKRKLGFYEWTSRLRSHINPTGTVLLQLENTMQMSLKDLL
From the text: NIH Chemical Genomics Center [NCGC]
NIH Molecular Libraries Probe Production Centers Network [MLPCN]
Assay Submitter (PI): Wei Zheng
Alpha-galactosidase is a homodimeric glycoprotein that hydrolyzes the terminal alpha-galactosyl moieties from glycolipids and glycoproteins. Deficiency of this enzyme results in Fabry Disease with progressive accumulation of globotriaosylceramide and other glycosphingolipids in vascular endothelial cells that causes renal failure, myocardial infarction and stroke, and premature death in patients. It has been reported that the improper folding and trafficking of alpha-galactosidase resulting from genetic mutations may account for a significant number of Fabry patients. […] We optimized this alpha-galactosidase assay in 1536-well plate format for identification of novel small molecule inhibitors or activators with structures other than the sugar analogs in order to develop new pharmacological chaperones. In particular, this assay is directed towards discovering compounds active in more natural setting, tissue homogenate, that may have been missed by screens of the purified enzyme under more stringent conditions. This assay attempted to confirm hits from the primary screening.
NCGC Assay Protocol Summary:
This is a fluorogenic enzyme assay with 4-methylumbelliferyl-alpha-D-galactopyranoside as the substrate and human spleen homogenate containing alpha-galactosidase as the enzyme preparation. Upon hydrolysis of this fluorogenic substrate, the resulting product, 4-methylumbelliferone (which excites at 365 nm and emits at 440 nm) can be detected by a fluorescence plate reader. Data were normalized to the controls for basal activity (without enzyme) and 100% activity (with enzyme). The AC50 values were determined from concentration-response data modeled with the standard Hill equation.
Assay buffer: 50 mM citric acid (titrated with potassium phosphate to pH 5.0), 0.01% Tween-20 (pH 5.0 is an optimal condition for this enzyme assay)
1536-well assay protocol for the alpha-galactosidase from human spleen homogenate:
(1) Add 2 ul/well spleen homogenate (1 ug)
(2) Add 23 nL compounds in DMSO solution. The final titration was 0.5 nM to 58 uM.
(3) Add 2 ul of substrate (1 mM final)
(4) Incubate at 37C for 40 min
(5) Add 2 ul stop solution (1M NaOH and 1M Glycine mixture, pH 10)
(6) Detect the assay plate in a ViewLux plate reader (PerkinElmer) with Ex=365 nm and Em=440nm.
Keywords: Alpha-galactosidase, Fabry Disease, pharmacological chaperone, chaperone therapy, high throughput screening, alpha- galactosidase inhibitor, MLSMR, MLSCN, NIH Roadmap, qHTS and NCGC
In the case of `O[C@H]1[C@H](O)[C@@H](O)CN2CC[C@H](O)[C@H]12`, the outcome is reported as “inactive”. `Cc1[nH]c2ccccc2c1C1=CCNCC1` was tested, and the “activity change” value was 0.948% (inactive). `O[C@@H]1[C@H](O)[C@H]2[C@@H](O)CCN2C[C@@H]1O` was tested, and the “activity change” value was -6.64% [at 287 µM] (inactive). In the case of `Cc1cc(/C=C2/C(=O)NC(=O)N(Cc3ccco3)C2=O)c(C)n1-c1ccc(C(=O)O)cc1`, the “activity change” value is reported as 1.17% (inactive). For `Cc1cc(/C=C2\C(=O)NC(=O)N(c3ccc(F)cc3)C2=O)c(C)n1-c1ccc(C(=O)O)cc1`, the “activity change” value was 0.884% (inactive). In the case of `Cc1cc(C(=O)CS(=O)(=O)c2ccc(F)cc2)cc(C)c1OC(=O)N(C)C`, the “activity change” value is reported as 2.73% [at 23.6 µM] (inactive). For `CCCCC/C=C\C/C=C\C/C=C\C/C=C\CCCC(=O)NCCCC(=O)O`, the “activity change” value was -14.3% (inactive). For `CC(=O)Nc1ccc(OC(=O)c2ccccc2N)cc1`, the “activity change” value was 6.81% [at 23.6 µM] (inactive). For `O=c1[nH]c(CN2CC=C(c3ccccc3)CC2)nc2scc(-c3cccs3)c12`, the “activity change” value was -0.863% (inactive). For `CCOc1ccc2cc(C#N)c(=O)oc2c1`, the “activity change” value was 1.36% (inactive). For `C/C(O)=C(/C#N)C(=O)Nc1cc(Br)ccc1Br`, the “activity change” value was -8.06% (inactive). For `O=C(O)c1ccccc1-c1c2cc(Br)c(=O)cc-2oc2[c]([Hg])c(O)c(Br)cc12`, the “activity change” value was -13.4% [at 287 µM] (inactive). With `Cc1ccc2c(CN3CC=C(c4ccccc4)CC3)cc(=O)oc2c1C` the “activity change” value was 0.701% (inactive). `OC[C@@H]1[C@@H](O)[C@H](O)[C@H]2[C@@H](O)CCN21` was tested, and the “activity change” value was -8.3% (inactive). `COc1ccc(Cc2nccc3cc(OC)c(OC)cc23)cc1OC` was tested, and the “activity change” value was -3.36% (inactive). `CC(=O)[O][Hg][c]1ccccc1` was tested, and the “activity change” value was 4.67% [at 287 µM] (inactive). In the case of `C/C=C(/C)C(=O)O[C@H]1C(C)=C2C([C@@H]1OC(=O)CCCCCCC)[C@@](C)(OC(C)=O)C[C@@H](OC(=O)CCC)[C@@]1(O)[C@H]2OC(=O)[C@@]1(C)O` (stereo partly drawn), the “activity change” value is reported as -13.8% (inactive). For `CC(C)(C)c1cc(C=C(C#N)C#N)cc(C(C)(C)C)c1O`, the “activity change” value was -10.5% (inactive).
